# Data: PubChem BioAssay (Tox21)
# Values without a mark were called inactive. Results filed as inconclusive are left out. Entries that show only a call come without a potency. Calls of active or inactive are those of the source. Unless noted, calls follow the shape of the full dose curve.
# How the values were obtained:
# [1] = Nuclear factor erythroid 2-related factor 2/antioxidant responsive element (Nrf2/ARE) small molecule agonists: qHTS cell viability counter screen in human keratinocytes (AID 1919968; active = well fitted curve in the direction sought with a large enough effect in the repeat runs; an effect the other way counts as inactive or inconclusive; also: nearly all actives have a fitted effect of over 55% in size; also: potency is read from the fitted curve at half-maximal effect)
# Procedure, shortened: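 In human HaCaT keratinocytes stably expressing an ARE-driven luciferase, compound exposure lasted 23 h at 37 C under 5% CO2. Viable cells are quantified with a protease-based fluorogenic reagent (CellTiter-Fluor) read 1 h after addition.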
# [2] = Nuclear factor erythroid 2-related factor 2/antioxidant responsive element (Nrf2/ARE) small molecule agonists: luciferase reporter gene qHTS assay in human keratinocytes (AID 1919969); also: nearly all actives have a fitted effect of over 35% in size; also: potency is read from the fitted curve at half-maximal effect
# [3] = molecular target: Gonadotropin-releasing hormone receptor (Homo sapiens) (UniProt P30968); assay: Human gonadotropin-releasing hormone receptor (GnRHR) small molecule agonists, calcium flux assay in GnRHR-HEK293 cells (AID 1920063); also: nearly all actives have a fitted effect of over 35% in size
# Procedure, shortened: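 Intracellular calcium rise is the read-out: engineered human GnRHR HEK293 cells, dye-loaded, are exposed to DMSO-dissolved compounds and fluorescence at Ex/Em 480/540 is tracked for 3 min.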
# [4] = molecular target: KiSS-1 receptor (Homo sapiens) (UniProt Q969F8); assay: Human kisspeptin (KISS1R) small molecule agonists, calcium flux assay in KISS1R-HEK293 cells (AID 1920064; active = well fitted curve in the direction sought with a large enough effect in the repeat runs; an effect the other way counts as inactive or inconclusive)
# Procedure, shortened: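 Concentration-response testing used 15 concentrations in triplicate on human KISS1R-expressing HEK293 cells. Calcium-dependent fluorescence (Ex/Em 480/540) was followed kinetically for 3 min after compound transfer.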
# [5] = G protein-coupled receptor (GPCR) small molecule agonists, calcium flux assay: HEK293 wild type cell line counter screen (AID 1920065)
# Procedure, shortened: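 Fluorescence intensity signals activation. After overnight (18 h) culture and a 1 h calcium dye load at 37 C, compounds are added by pin tool and the plate read at 480/540 nm for 3 min in 1 s steps.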
# [6] = p53 small molecule agonists, cell-based qHTS assay with rat liver microsomes (AID 1963578)
# Procedure, shortened: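 p53RE-bla cells, 4,000/well, pre-incubated 5 h, then given compounds plus rat liver microsomes (0.5 mg/mL final) and NADPH (0.5 mg/mL final). Incubation 16 h at 37 C; beta-lactamase reporter read by LiveBLAzer fluorescence after 2 h at room temperature.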
# [7] = p53 small molecule agonists, cell-based qHTS assay with human liver microsomes: qHTS cell viability counter screen (AID 1963579); also: nearly all actives have a fitted effect of over 45% in size; also: potency is read from the fitted curve at half-maximal effect
# Procedure, shortened: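 p53RE-bla cells, 4,000/well, dosed 5 hours after plating, with human liver microsomes (0.5 mg/mL final) plus NADPH (0.5 mg/mL final), 16 hours at 37 C. Viability read as CellTiter-Glo luminescence after 30 min at room temperature.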
# [8] = p53 small molecule agonists, cell-based qHTS assay with rat liver microsomes: qHTS cell viability counter screen (AID 1963580); also: nearly all actives have a fitted effect of over 45% in size
# Procedure, shortened: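 Counter screen for cytotoxicity under metabolic activation: rat liver microsomes and NADPH, 0.5 mg/mL final each, added with compounds to p53RE-bla HCT-116 cells; 16 h at 37 C, then ATP luminescence read.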
# [9] = p53 small molecule agonists, cell-based qHTS assay: qHTS cell viability counter screen (AID 1963581); also: nearly all actives have a fitted effect of over 45% in size
# Procedure, shortened: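 Luminescence from CellTiter-Glo, reflecting ATP content, serves as the cytotoxicity measure; it is taken after the 2 h reporter substrate step in HCT-116 p53RE-bla cells dosed for 16 h at 37 C.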
# [10] = p53 small molecule agonists, cell-based qHTS assay (AID 1963582; active = well fitted activation curve with a large enough effect in the signal ratio in the repeat runs, not every such curve was filed as active; the % refers to the signal ratio)
# Procedure, shortened: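 After plating, p53RE-bla cells sat 5 h in the incubator; compounds or DMSO vehicle were pinned in; a 16 h incubation at 37 C followed; FRET substrate was added and, 2 h later at RT, fluorescence was measured.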
# [11] = molecular target: 5-hydroxytryptamine receptor 2A (Homo sapiens) (UniProt P28223); assay: 5-hydroxytryptamine receptor 2A (HTR2A) small molecule antagonists, cell-based qHTS assay (AID 1963586); also: nearly all actives have a fitted effect of over 45% in size; also: potency is read from the fitted curve at half-maximal effect
# Procedure, shortened: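 CHO cells stably expressing human HTR2A were plated for 18 h at 37 C, then loaded with calcium dye for 1 h. Compounds were preincubated 5 min at room temperature before DOI (4 nM solution) was added. Kinetic fluorescence was read for 3 min.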
# [12] = molecular target: Muscarinic acetylcholine receptor M1 (Homo sapiens) (UniProt P11229); assay: Cholinergic receptor muscarinic 1 (CHRM1) small molecule antagonists, cell-based qHTS assay (AID 1963588); also: nearly all actives have a fitted effect of over 40% in size; also: potency is read from the fitted curve at half-maximal effect
# Procedure, shortened: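 Compounds were tested at 15 concentrations in three independent runs. Dye-loaded CHRM1-CHO cells were exposed 5 min at room temperature before stimulation by acetylcholine added at 50nM. Intracellular calcium was read kinetically on FDSS for 3 min.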
# [13] = molecular target: Muscarinic acetylcholine receptor M1 (Homo sapiens) (UniProt P11229); assay: Cholinergic receptor muscarinic 1 (CHRM1) small molecule agonists, cell-based qHTS assay (AID 1963589); also: nearly all actives have a fitted effect of over 35% in size
# Procedure, shortened: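 Fluorescent calcium dye reports M1 activation in stably transfected CHO cells. Compounds, 15 concentrations, added after 1 h dye loading at 37 C; kinetic reading at 1 sec intervals.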
# [14] = cAMP Responsive Elements (CRE) small molecule agonists, cell-based qHTS assay (AID 1963590)
# Procedure, shortened: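 Compound exposure lasted 3 h at 37 C/5% CO2 in CRE-bla HEK 293T cells grown in assay medium with 10% dialyzed FBS and 25 mM HEPES. Reporter signal came from LiveBLAzer B/G FRET substrate, 2 h, room temperature.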
# [15] = cAMP Responsive Elements (CRE) small molecule antagonists, cell-based qHTS assay (AID 1963591; active = well fitted inhibition curve with a large enough effect in the signal ratio in the repeat runs, not every such curve was filed as active; the % refers to the signal ratio)
# Procedure, shortened: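 Stimulation used NKH477 at a final 0.25 uM for 3 h in compound-treated CRE-bla HEK293T cells, seeded 18 h beforehand. Reporter activity was measured with LiveBLAzer B/G FRET substrate after 2 h at room temperature.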
# [16] = molecular target: Beta-2 adrenergic receptor (Homo sapiens) (UniProt P07550); assay: Adrenergic beta2 receptor (ADRB2) small molecule antagonists, cell-based qHTS assay (AID 1963592); also: series mostly up to about 92 µM; nearly all actives have a fitted effect of over 50% in size
# Procedure, shortened: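 Assay format: CHO-ADRB2 cells, 18-20hr seeding at 37C/5% CO2, then compound plus 1nM isoproterenol agonist mix for 0.5hr RT. Homogeneous time-resolved fluorescence cAMP detection after 1hr, expressed as 665/615 nm ratio.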
# [17] = molecular target: Beta-2 adrenergic receptor (Homo sapiens) (UniProt P07550); assay: Adrenergic beta2 receptor (ADRB2) small molecule agonists, cell-based qHTS assay (AID 1963593);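 also: CHO cells stably overexpressing human ADRB2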
# Procedure, shortened: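 CHO cells stably over-expressing ADRB2 were plated overnight at 37C, then dosed with compounds plus a stimulation mix containing 100uM IBMX and 25uM Ro-20-1724 for 0.5hr at room temperature. cAMP was measured by HTRF competition, 1hr.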
# [18] = molecular target: D(2) dopamine receptor (Homo sapiens) (UniProt P14416); assay: Dopamine D2 receptor (DRD2) small molecule agonists, cell-based qHTS assay (AID 1963594); also: nearly all actives have a fitted effect of over 35% in size
# Procedure, shortened: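 HEK293 cells stably expressing DRD2 were cultured 24 h at 37 C, then given Ro20-1724 (0.1 mM final) and compounds for 10 min at room temperature. NKH477 (200nM) was then added for 30 min. cAMP was read by HTRF.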
# [19] = molecular target: D(2) dopamine receptor (Homo sapiens) (UniProt P14416); assay: Dopamine D2 receptor (DRD2) small molecule antagonists, cell-based qHTS assay (AID 1963595; active = well fitted inhibition curve with a large enough effect in the signal ratio in the repeat runs, with a control signal flat; the % refers to the signal ratio)
# Procedure, shortened: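 Stable D2 receptor HEK293 line, 24 h after seeding. Compound preincubated 10 min, then quinpirole (12 nM) with forskolin analogue NKH477 (200 nM), 30 min, room temperature. Detection by time-resolved FRET of cAMP.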
# [20] = molecular target: 5-hydroxytryptamine receptor 2A (Homo sapiens) (UniProt P28223); assay: 5-hydroxytryptamine receptor 2A (HTR2A) small molecule agonists, cell-based qHTS assay (AID 1963587); also: nearly all actives have a fitted effect of over 30% in size
# Procedure, shortened: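 HTR2A-CHO cells, plated 18 h at 37 C/5% CO2, dye-loaded 1 h at 37 C; compounds in DMSO added by pin tool (agonist mode). Intracellular calcium flux read as kinetic fluorescence on FDSS over 2 min at 1 s intervals.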
# D(2) dopamine receptor (Homo sapiens), sequence (P14416 whole entry, looked up): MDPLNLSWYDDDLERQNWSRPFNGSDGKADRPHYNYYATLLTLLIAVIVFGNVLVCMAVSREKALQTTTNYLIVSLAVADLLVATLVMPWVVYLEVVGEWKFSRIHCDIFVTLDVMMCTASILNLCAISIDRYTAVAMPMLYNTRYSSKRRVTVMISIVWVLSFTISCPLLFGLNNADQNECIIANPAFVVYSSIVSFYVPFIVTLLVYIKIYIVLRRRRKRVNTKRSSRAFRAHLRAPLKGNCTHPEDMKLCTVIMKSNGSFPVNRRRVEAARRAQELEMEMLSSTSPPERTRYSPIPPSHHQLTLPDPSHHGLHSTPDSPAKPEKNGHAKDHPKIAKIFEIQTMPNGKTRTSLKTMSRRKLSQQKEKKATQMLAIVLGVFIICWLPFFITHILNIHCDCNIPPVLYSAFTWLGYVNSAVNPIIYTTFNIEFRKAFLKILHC
# 5-hydroxytryptamine receptor 2A (Homo sapiens), sequence (P28223 whole entry, looked up): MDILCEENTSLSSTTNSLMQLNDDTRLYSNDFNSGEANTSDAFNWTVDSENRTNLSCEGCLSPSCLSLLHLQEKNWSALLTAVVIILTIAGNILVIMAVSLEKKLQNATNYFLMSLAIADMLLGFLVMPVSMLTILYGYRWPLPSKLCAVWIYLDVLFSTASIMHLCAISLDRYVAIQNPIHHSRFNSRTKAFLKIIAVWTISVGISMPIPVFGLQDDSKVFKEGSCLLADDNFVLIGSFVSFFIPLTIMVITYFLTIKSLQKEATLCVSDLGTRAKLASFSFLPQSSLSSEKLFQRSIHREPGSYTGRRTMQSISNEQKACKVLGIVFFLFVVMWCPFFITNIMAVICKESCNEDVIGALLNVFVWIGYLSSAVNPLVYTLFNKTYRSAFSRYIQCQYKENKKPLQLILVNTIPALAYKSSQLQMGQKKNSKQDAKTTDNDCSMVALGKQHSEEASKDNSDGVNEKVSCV
# Gonadotropin-releasing hormone receptor (Homo sapiens), sequence (P30968 whole entry, looked up): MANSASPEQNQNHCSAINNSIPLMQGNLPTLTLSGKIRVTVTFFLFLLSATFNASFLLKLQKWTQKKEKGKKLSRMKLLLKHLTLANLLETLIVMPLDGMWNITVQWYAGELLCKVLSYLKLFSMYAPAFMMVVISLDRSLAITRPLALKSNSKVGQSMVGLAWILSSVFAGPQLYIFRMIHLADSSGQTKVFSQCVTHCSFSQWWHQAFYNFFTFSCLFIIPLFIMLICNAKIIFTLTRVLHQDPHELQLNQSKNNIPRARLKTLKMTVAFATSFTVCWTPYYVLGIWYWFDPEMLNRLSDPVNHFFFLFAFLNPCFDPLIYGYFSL
# KiSS-1 receptor (Homo sapiens), sequence (Q969F8 whole entry, looked up): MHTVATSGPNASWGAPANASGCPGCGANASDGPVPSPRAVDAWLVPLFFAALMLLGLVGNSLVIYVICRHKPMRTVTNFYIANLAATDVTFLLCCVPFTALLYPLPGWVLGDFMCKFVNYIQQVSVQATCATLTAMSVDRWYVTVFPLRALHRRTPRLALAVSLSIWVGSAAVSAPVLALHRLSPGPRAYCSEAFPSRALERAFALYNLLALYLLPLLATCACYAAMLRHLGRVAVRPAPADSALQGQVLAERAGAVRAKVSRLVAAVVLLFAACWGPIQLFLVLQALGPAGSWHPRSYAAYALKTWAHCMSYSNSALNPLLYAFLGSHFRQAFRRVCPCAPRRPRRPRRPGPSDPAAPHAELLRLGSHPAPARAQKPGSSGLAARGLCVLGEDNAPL
# Beta-2 adrenergic receptor (Homo sapiens), sequence (P07550 whole entry, looked up): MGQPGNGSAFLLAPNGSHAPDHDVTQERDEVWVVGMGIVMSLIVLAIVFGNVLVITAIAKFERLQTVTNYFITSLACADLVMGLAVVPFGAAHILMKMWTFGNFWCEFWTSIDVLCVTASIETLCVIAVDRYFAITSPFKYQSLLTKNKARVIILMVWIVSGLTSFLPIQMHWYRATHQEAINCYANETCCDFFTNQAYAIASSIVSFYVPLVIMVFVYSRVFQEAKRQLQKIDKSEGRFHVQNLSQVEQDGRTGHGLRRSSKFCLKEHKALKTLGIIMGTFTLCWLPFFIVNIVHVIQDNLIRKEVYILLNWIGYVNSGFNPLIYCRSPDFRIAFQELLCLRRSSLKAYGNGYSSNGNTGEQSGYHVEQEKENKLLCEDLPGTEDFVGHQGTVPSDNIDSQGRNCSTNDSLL
# Muscarinic acetylcholine receptor M1 (Homo sapiens), sequence (P11229 whole entry, looked up): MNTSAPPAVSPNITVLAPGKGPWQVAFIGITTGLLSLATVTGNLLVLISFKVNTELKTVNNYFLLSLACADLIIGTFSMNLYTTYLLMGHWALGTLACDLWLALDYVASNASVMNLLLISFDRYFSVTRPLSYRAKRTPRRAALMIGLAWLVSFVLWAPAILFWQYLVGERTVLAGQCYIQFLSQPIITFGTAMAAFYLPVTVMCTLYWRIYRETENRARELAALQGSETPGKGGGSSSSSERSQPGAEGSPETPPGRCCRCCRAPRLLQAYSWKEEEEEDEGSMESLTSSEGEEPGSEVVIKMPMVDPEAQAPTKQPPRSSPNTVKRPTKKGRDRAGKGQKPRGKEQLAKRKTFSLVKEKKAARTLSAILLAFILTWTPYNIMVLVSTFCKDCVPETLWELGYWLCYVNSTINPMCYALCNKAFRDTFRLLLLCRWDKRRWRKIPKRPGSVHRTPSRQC
Structure (SMILES),Potency [1],Potency [2],Potency [3],Potency [4],Potency [5],Potency [6],Potency [7],Potency [8],Potency [9],Potency [10],Potency [11],Potency [12],Potency [13],Potency [14],Potency [15],Potency [16],Potency [17],Potency [18],Potency [19],Potency [20]
O=C(O)[C@H](O)c1ccccc1,inactive,inactive,inactive,inactive,inactive,inactive,inactive,inactive,inactive,inactive,inactive,inactive,inactive,inactive,inactive,inactive,inactive,inactive,inactive,–
CC/C=C\CCOC(C)OCC (stereo not drawn),inactive,inactive,inactive,inactive,inactive,inactive,inactive,inactive,inactive,inactive,–,inactive,inactive,inactive,inactive,inactive,–,inactive,inactive,inactive
O=[N+]([O-])c1cc[n+]([O-])cc1,inactive,61.1 µM (active),inactive,inactive,inactive,inactive,inactive,inactive,inactive,inactive,inactive,inactive,inactive,inactive,inactive,–,inactive,inactive,–,inactive
CCn1nc(C)c2c1C(=O)NCC(c1ccc(O)cc1)=N2,inactive,inactive,inactive,inactive,inactive,inactive,inactive,inactive,inactive,inactive,inactive,inactive,inactive,–,–,inactive,inactive,inactive,–,inactive
CCOc1ccccc1OCC1CNCCO1 (stereo not drawn),inactive,inactive,inactive,inactive,inactive,inactive,inactive,inactive,inactive,inactive,–,inactive,inactive,–,inactive,–,–,–,inactive,–
CN1CCN(C(=O)C2CCCCC2)CC1,inactive,inactive,inactive,inactive,inactive,inactive,inactive,inactive,inactive,inactive,inactive,inactive,inactive,–,inactive,inactive,inactive,inactive,inactive,inactive
CC(C)C(C)(C)C(C)(C)C(C)(C)S,inactive,inactive,inactive,inactive,inactive,inactive,inactive,inactive,inactive,inactive,–,–,inactive,inactive,–,–,–,–,–,inactive
CCN(Cc1cccnc1)C(=O)c1cccc(Cl)c1[C@]1(C)C(=O)N(Cc2ccc(OC)cc2OC)c2ccc(Cl)cc21,inactive,inactive,inactive,inactive,inactive,inactive,inactive,inactive,–,–,inactive,inactive,inactive,–,–,inactive,–,inactive,–,inactive
CCC[C@@H]1C[C@@H](C(=O)N[C@@H]([C@H]2O[C@H](SC)[C@H](O)[C@@H](O)[C@H]2O)[C@@H](C)O)N(C)C1,inactive,inactive,inactive,inactive,inactive,inactive,inactive,inactive,–,inactive,–,–,–,inactive,inactive,inactive,–,inactive,inactive,–
CN(C)CCN(Cc1ccccc1)c1ccccn1,inactive,inactive,inactive,inactive,inactive,inactive,inactive,inactive,–,–,7.29 µM (active),–,inactive,inactive,inactive,inactive,inactive,inactive,inactive,inactive
Cc1ccc(NC(=O)c2ccc(CN3CCN(C)CC3)cc2)cc1Nc1nccc(-c2cccnc2)n1,inactive,inactive,inactive,inactive,inactive,inactive,inactive,inactive,–,inactive,–,–,–,inactive,–,inactive,inactive,inactive,–,–
OCCCCCO,inactive,inactive,inactive,inactive,inactive,inactive,inactive,inactive,–,inactive,inactive,inactive,inactive,inactive,inactive,inactive,inactive,–,inactive,inactive
COc1ccc2cc(S(=O)(=O)N[C@H](CC(=O)N[C@H](Cc3ccc(CN4[C@H](C)CCC[C@@H]4C)cc3)C(=O)N(C)C(C)C)c3ccc4c(c3)OCO4)ccc2c1,41 µM (active),inactive,inactive,inactive,inactive,inactive,43.3 µM (active),inactive,–,–,inactive,0.794 µM (active),inactive,–,–,inactive,inactive,–,–,inactive
NC(=O)N1C(=O)C(C(=O)c2cc(Cl)cs2)c2cc(F)c(Cl)cc21 (stereo not drawn),24.3 µM (active),inactive,inactive,inactive,inactive,inactive,inactive,inactive,inactive,–,inactive,–,inactive,–,–,–,–,–,inactive,–
CCCCNC(=O)NCCCC,inactive,inactive,inactive,inactive,inactive,inactive,inactive,–,inactive,inactive,inactive,inactive,inactive,inactive,inactive,inactive,inactive,inactive,–,inactive
C=C(C)C(=O)OCCOC1CC2CC1C1C=CCC21 (stereo not drawn),inactive,inactive,inactive,inactive,inactive,inactive,inactive,inactive,–,inactive,–,–,inactive,inactive,–,inactive,–,inactive,inactive,inactive
